Source: PubChem BioAssay
E-sel TNF inh – blocks E-selectin expression induced by TNF alpha | HUVEC TNFa-induced E-selectin immunofluorescence, high content | inhibition, % at 2 µM | 120,000 tested, 0.71% active;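 active = inhibition above the batch mean plus 3 SD, and confirmed as a hit on visual image review, cut at about 43% in these data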;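 note: 0% = TNF-stimulated DMSO wells and 100% = unstimulated control wells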
F-actin modifier – alters cytoskeleton assembly in HUVEC cells; HUVEC TNFa F-actin phalloidin imaging, high content; inhibition, % at 2 µM; 91,000 tested, 0.18% active; AID 836;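 active = inhibition above the batch mean plus 3 SD and confirmed as a hit by visual image inspection, cut at about 30% in these data, passing the limit was not always enough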
VCAM1 TNFa inh – reduces TNF alpha induced VCAM1 expression in HUVEC; 95,000 tested, 0.48% active; AID 802; inhibition, % at 2 µM; HUVEC TNFa-induced VCAM-1 immunofluorescence, high-content imaging;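 active = inhibition above the batch mean plus 3 SD, with images confirmed as a hit by eye, cut at about 37% in these data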;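 note: 0% = TNF-stimulated DMSO wells and 100% = unstimulated control wells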
Phagocyt inh – blocks phagocytosis by macrophages; inhibition, % at 5 µM; 110,000 tested, 0.07% active; J774A.1 macrophage IgG-bead phagocytosis, imaging; AID 1029;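 active = inhibition above the mean of the plate negative controls plus 5 SD, cut at about 13% in these data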;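 note: phagocytic index as fraction of beads internalized from green versus red external bead signal; plate controls were DMSO negative control for no effect and cytochalasin-D positive control for full effect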
HUVEC tox TNFa – HUVEC cytotoxicity counter-screen, TNF alpha stimulated; HUVEC TNFalpha-stimulated, Hoechst cell count, imaging; cell count reduction, % at 2 µM; 93,000 tested, 0.17% active; AID 848;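 active = cell count reduction exceeding the screen mean by over 5 SD, scaled to untreated wells per plate, cut at about 78% in these data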;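 note: cells counted after 24 h of TNF alpha exposure following the 1 h pretreatment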
sdo1 growth – sdo1-depleted yeast growth rescue | S. cerevisiae sdo1-depleted JHY4D growth rescue, OD600 30 h; active compounds read high; pdr5 snq2 efflux-pump mutant strain | z-score at 10 µM | 140,000 tested, 0.21% active | AID 817;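 active = z-score above 3 at both the 24 hr and the 30 hr optical density reads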;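 note: z-score against mean and SD of all compound wells on the same plate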
* marks the source's active call; other numbers are inactive results; ? = inconclusive; . = no result given; + = active, no number; [ ] = remark or other dose. An excerpt weighted towards active compounds, which were near 1.2% of everything screened.

SMILES	E-sel TNF inh	F-actin modifier	VCAM1 TNFa inh	Phagocyt inh	HUVEC tox TNFa	sdo1 growth
Cc1cc(C)cc(OC(=O)CS(=O)c2ccc(C(F)(F)F)cc2[N+](=O)[O-])c1 (centres undefined)	28	-1	18	-1	-21	-0.89
COc1ccc(C(=O)Nc2ccc(C3=NNC(=O)CC3C)cc2NC(=O)c2ccc(OC)cc2)cc1 (centres undefined)	-29	.	.	.	.	.
CSc1nc(N)nc(SCC(=O)CC(=O)OC(C)C)c1C#N	-19	-2	-4	38*[artifact]	5	-0.82
Cc1cc(N2CCOCC2)c2c(N)c(C)cc(C)c2n1	-42	.	100*	-1	.	0.37
O=C([C@H](O)c1ccccc1)N1CCC[C@H]1CO	2	.	.	-2	.	1.2
CSc1nc2ccccc2c(=O)n1C1CCOC(C)(C)C1 (centres undefined)	-18	.	.	.	.	.
CSc1ncccc1C(=O)Nc1nc2ccc(Oc3ccccc3)cc2s1	.	.	.	0	.	-1.2
CC1CC(Nc2ccccc2)=CC(=O)O1 (centres undefined)	44*	10	16	2	-5	1.7
CCCOc1ccc(C(=O)C(c2ccccc2)N2CCOCC2)cc1 (centres undefined)	-8	.	12	0	-24	-0.01
COc1cc(NS(=O)(=O)c2ccc(N/C=C(\C=O)c3nc4ccccc4o3)cc2)nc(OC)n1	.	.	.	-6	.	-0.24
Cc1cccc(C)c1NC(=O)CN(C)C(=O)/C=C/c1cccs1	93*	.	.	2	.	-0.02
COc1ccc(-c2cc(C)nc(SCc3cccc(C(=O)O)c3)n2)cc1	69*	.	.	-2	.	0.33
Cc1ccccc1Cn1nc(C)c(NC(=O)c2cc(-c3cccs3)on2)c1C	.	7	91*	-2	80*	-0.8
CCOC(=O)Cc1csc(NC(=O)CSc2cc(Cl)ccc2Cl)n1	.	.	.	-4	.	-0.45
CCOC(=O)c1ccc2[nH]c3c(c2c1)CCCCC3=O	-24	-4	-6	.	5	-0.58
N#CC1=C(N)Oc2cc(Nc3ccccc3)ccc2C1c1ccncc1 (centres undefined)	54*	20	-6	.	-4	-0.76
O=C(O)c1cccc(S(=O)(=O)Nc2ccccc2Cl)c1	29	1	95*	-2	-11	2.2
Cc1cc(C)c(C)c(S(=O)(=O)NC2CCN(Cc3ccccc3)CC2)c1C	-44	.	.	.	.	.
CSc1nnc2n(-c3ccccc3)c(=O)c3c4c(sc3n12)CCC4	-17	-11	58*	-1	77	0.28
COc1ccc(/C=N/n2cc(-c3ccccc3)nc2N)cc1	65*	.	.	0	.	0.36
CCOC(=O)N1CCN(C(=O)COc2cccc3c2CCN(Cc2cccc(C)c2)C3=O)CC1	69*	.	.	-9	.	0.03
Cc1cccc(N2CCN(S(=O)(=O)c3cccc4nonc34)CC2)c1C	.	.	.	-11	.	-0.45
CC(C)C(=O)N(c1ccc(F)cc1)C1C=CS(=O)(=O)C1 (centres undefined)	82*	10	-10	2	-18	0.01
COc1cc2nc(-c3ccc(Br)o3)oc(=O)c2cc1OC	-2	12	15	95*	-24	-0.96
CN1CCCN(S(=O)(=O)c2ccc(Cl)c(Cl)c2)CC1	100*	.	.	.	.	.
SMILES	E-sel TNF inh	F-actin modifier	VCAM1 TNFa inh	Phagocyt inh	HUVEC tox TNFa	sdo1 growth
O=c1ncn(-c2ccccc2F)c2ncccc12	67*	-3	5	.	-2	0.35
CCOC(=O)Cc1csc(NC(=O)COc2ccc(OC)cc2)n1	91*	10	-9	0	5	0.88
CCCCN(C)CCCNC(=O)c1cc(=O)[nH]c2ccc(S(=O)(=O)N3CCCCC3C)cc12 (centres undefined)	-5	.	.	.	.	.
C/C(Cc1ccccc1)=N\NC(=O)CNC(=O)c1ccccc1Br	.	.	.	-4	.	0.5
Cc1onc(-c2c(F)cccc2Cl)c1C(=O)NCC1COc2ccccc2O1 (centres undefined)	9	29	-6	16*[artifact]	0	-0.37
Cc1ccc(NC(=O)C2CCCN(S(=O)(=O)c3c(C)noc3C)C2)cc1F (centres undefined)	.	4	0	-4	17	-0.84
CCC(C)C(NC(=O)OCc1ccccc1)C(=O)NC(Cc1ccc(O)cc1)C(=O)OC (centres undefined)	10	.	.	.	.	.
O=C1CC(N2CCOCC2)C(=O)N1Cc1ccc(N2CCCC2=O)cc1 (centres undefined)	-12	-17	-3	-1	-15	0.17
C[n+]1ccc(C(=O)N/N=C/c2ccco2)cc1	.	.	.	-6	.	0.21
Cc1ccc(N(CN2CCCC2=O)C(=O)c2ccc(OC(C)C)cc2)cc1	2	-10	62	-1	79*	-0.07
CCCC(CCC)C(=O)NNc1cc(=O)c2c(=O)n(C)c(=O)n(C)c2[nH]1	100*	-14	11	-1	6	-1.3
O=C(Cn1cccc1C(=O)c1ccccc1)NCCN1CCOCC1	-1	?	82*	.	44	0.46
CCN(CC)c1ccc2cc(-c3nnc(-c4ccccc4)o3)c(=O)oc2c1	-5	23	-20	.	-14	-0.93
NC(=S)N/N=C/c1ccc(-c2cc(Cl)ccc2Cl)o1	-28	-8	54*	0	9	-2.8
O=C(CSc1nnc2ccc(-c3ccc(F)cc3)nn12)N1CCCC1	48	.	.	.	.	.
CCC(=O)N(CCc1ccc(S(N)(=O)=O)cc1)C1CC(=O)N(c2ccc(OC)cc2)C1=O (centres undefined)	16	.	.	.	.	.
C/C=C/COC(=O)c1[nH]c2c(c1C)C(=O)CC(c1ccco1)C2 (centres undefined)	.	-4	51*	3	64	-0.98
CC(C)[C@H](NS(=O)(=O)c1ccccc1)C(=O)OCC(=O)N1N=C(c2ccc(Cl)cc2)CC1c1ccco1 (some centres undefined)	.	.	.	-10	.	0.04
COc1ccc(C(=O)NCC(C)C)c(OC)c1	91*	-16	-5	.	-12	-0.84
CCOC(=O)c1ccccc1NC(=O)c1ccc(N(C)S(C)(=O)=O)cc1	70*	-5	-1	-1	-5	0.52
Cc1c(Cl)cccc1NC(=S)NCc1cccs1	.	.	.	-5	.	-0.08
CCN(CC)S(=O)(=O)c1ccc(Cl)c(C(=O)Nc2nncs2)c1	20	10	-6	-2	-10	-0.45
Cc1cc(NC(=O)CSc2n[nH]c(N)n2)no1	67*	.	.	.	.	.
COc1ccc(CNC(=O)C(CCSC)NS(=O)(=O)c2ccccc2F)cc1 (centres undefined)	79*	.	.	.	.	.
COC(=O)c1cc2c(s1)CS(=O)C2 (centres undefined)	96*	.	.	.	.	0.11[13.7 µM]
CC1=C(C(=O)OCCOC(C)C)C(c2cccnc2)C2=C(CCCC2=O)N1 (centres undefined)	.	79*	-10	2	-45	-0.08
CSCCC(NC(=O)OCc1ccccc1)C(=O)O (centres undefined)	-18	18	97*	.	-24	0.26
O=C(CS(=O)c1ccc(C(F)(F)F)cc1[N+](=O)[O-])Oc1ccc(Cl)cc1 (centres undefined)	33	27	72*	-1	13	0.61
CC1CCN(S(=O)(=O)c2ccc3c(c2)C(=NO)c2cc(S(=O)(=O)N4CCC(C)CC4)ccc2-3)CC1	.	-29	10	.	-7	-0.57
